For some assays here: Measured potencies and affinities stand elsewhere. Calls of active or inactive are those of the source. Unless noted, how the calls were made is not given here.
What was measured:
[1] = antimalarial activity against Dd2 strain (AID 2302;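 active means growth inhibition above 50% at the single 2 µM test dose, taken to imply half-maximal potency below 2 µM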;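 further: 0% = DMSO untreated growth and 100% = chloroquine plus artemisinin killed control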); conditions: P. falciparum Dd2 in RBCs, LDH growth readout, 72 h; at 2 µM; stronger effect = higher value
[2] = human hepatoma cell viability loss – ATP luminescence, cytotoxicity control for P. falciparum antimalarial project, primary screen (AID 2303;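 active means inhibition above 50%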;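 further: 0% = DMSO wells and 100% = digitonin-killed cells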); conditions: HepG2 viability, 24-48 h, at 10 µM, stronger effect = higher value
[3] = molecular target: L-lactate dehydrogenase (Plasmodium falciparum (isolate CDC / Honduras)) (UniProt Q27743); experiment: PfLDH activity inhibition – cell lysate, 3D7 strain, counter-screen for P. falciparum growth inhibition project (AID 2304);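 further: 0% = vehicle and 100% = reference inhibitor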; conditions: P. falciparum 3D7 crude extract, LDH APAD/NBT absorbance; at 2 µM; stronger effect = higher value
Sequence of L-lactate dehydrogenase (Plasmodium falciparum (isolate CDC / Honduras)) (Q27743 whole entry, looked up): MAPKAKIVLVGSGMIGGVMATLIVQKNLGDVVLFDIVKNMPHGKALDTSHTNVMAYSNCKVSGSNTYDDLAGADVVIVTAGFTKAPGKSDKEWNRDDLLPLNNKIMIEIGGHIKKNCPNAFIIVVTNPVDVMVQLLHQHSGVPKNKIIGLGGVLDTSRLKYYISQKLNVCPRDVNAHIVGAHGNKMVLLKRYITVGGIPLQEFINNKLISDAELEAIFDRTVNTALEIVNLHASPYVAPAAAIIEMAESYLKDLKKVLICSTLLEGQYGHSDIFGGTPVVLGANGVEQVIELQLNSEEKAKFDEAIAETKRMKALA

[4] = inhibition of 3D7 malaria parasite growth – strain 3D7 (AID 2306);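 further: 0% = DMSO wells and 100% = chloroquine plus artemisinin control wells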; conditions: P. falciparum 3D7 erythrocytic growth, LDH absorbance, 72 h; at 2 µM; stronger effect = higher value
[5] = molecular target: Calcium-dependent protein kinase 1 (Plasmodium falciparum (isolate 3D7)) (UniProt P62344); experiment: PfCDPK1 kinase inhibitors, biochemical, TCAMS library (AID 1159585; cut-off not given, nearly all actives have IC50 up to about 0.98 µM;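 further: inhibitors leave more ATP so luminescence rises with inhibition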); conditions: recombinant PfCDPK1, Kinase-Glo ATP depletion luminescence
Sequence of Calcium-dependent protein kinase 1 (Plasmodium falciparum (isolate 3D7)) (P62344 whole entry, looked up): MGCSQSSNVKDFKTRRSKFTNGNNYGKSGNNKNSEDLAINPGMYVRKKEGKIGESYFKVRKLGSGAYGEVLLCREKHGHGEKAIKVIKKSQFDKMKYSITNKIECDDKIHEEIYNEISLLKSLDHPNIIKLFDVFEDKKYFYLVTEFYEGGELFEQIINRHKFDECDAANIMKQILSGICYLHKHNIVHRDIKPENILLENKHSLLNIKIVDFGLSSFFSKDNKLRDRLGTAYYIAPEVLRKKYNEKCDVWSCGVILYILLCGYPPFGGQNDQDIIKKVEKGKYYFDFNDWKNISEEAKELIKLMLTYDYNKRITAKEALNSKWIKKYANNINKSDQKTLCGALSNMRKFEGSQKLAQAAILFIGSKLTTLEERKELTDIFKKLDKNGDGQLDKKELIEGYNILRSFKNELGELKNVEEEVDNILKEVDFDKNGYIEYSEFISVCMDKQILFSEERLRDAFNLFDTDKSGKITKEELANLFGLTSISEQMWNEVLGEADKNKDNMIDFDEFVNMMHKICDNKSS

[6] = molecular target: Plasmodium falciparum protein kinase 6 (PK6, PF3D7_1337100) (UniProt Q8IDW1); experiment: PfPK6 kinase inhibitors, biochemical, TCAMS library (AID 1159586); conditions: recombinant PfPK6, Kinase-Glo ATP depletion luminescence
Sequence of Plasmodium falciparum protein kinase 6 (PK6, PF3D7_1337100) (Q8IDW1 1-305): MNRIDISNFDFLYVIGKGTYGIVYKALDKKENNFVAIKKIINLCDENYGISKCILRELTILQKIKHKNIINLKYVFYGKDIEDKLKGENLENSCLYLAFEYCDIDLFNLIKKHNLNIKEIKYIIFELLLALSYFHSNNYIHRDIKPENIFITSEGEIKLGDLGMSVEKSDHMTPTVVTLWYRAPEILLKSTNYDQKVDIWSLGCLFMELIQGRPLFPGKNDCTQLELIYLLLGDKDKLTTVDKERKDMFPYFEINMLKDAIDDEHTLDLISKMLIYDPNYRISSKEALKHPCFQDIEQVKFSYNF

[7] = molecular target: Protein kinase 7 (PK7), Plasmodium falciparum 3D7 (PF3D7_0213400) (UniProt Q7YTF7); experiment: inhibition of Plasmodium PK7 catalytic activity – biochemical, TCAMS antimalarial set, Kinase-Glo luminescence (AID 1159587); conditions: recombinant PfPK7, Kinase-Glo ATP depletion luminescence
Sequence of Protein kinase 7 (PK7), Plasmodium falciparum 3D7 (PF3D7_0213400) (Q7YTF7 1-343): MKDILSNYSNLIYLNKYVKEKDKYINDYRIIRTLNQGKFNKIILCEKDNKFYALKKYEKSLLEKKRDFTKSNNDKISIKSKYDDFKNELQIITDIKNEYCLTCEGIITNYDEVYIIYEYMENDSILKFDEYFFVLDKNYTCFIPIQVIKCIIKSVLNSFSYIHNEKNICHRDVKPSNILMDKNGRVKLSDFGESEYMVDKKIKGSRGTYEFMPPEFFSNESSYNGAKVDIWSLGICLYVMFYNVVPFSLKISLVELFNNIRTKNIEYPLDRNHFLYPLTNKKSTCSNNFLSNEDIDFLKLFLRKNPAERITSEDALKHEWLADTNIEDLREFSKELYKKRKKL

[8] = molecular target: Calcium-dependent protein kinase 4 (Plasmodium falciparum (isolate 3D7)) (UniProt Q8IBS5); experiment: PfCDPK4 kinase inhibitors, biochemical, TCAMS library (AID 1159588; cut-off not given, nearly all actives have IC50 up to about 0.91 µM); conditions: recombinant PfCDPK4, Kinase-Glo ATP depletion luminescence
Sequence of Calcium-dependent protein kinase 4 (Plasmodium falciparum (isolate 3D7)) (Q8IBS5 whole entry, looked up): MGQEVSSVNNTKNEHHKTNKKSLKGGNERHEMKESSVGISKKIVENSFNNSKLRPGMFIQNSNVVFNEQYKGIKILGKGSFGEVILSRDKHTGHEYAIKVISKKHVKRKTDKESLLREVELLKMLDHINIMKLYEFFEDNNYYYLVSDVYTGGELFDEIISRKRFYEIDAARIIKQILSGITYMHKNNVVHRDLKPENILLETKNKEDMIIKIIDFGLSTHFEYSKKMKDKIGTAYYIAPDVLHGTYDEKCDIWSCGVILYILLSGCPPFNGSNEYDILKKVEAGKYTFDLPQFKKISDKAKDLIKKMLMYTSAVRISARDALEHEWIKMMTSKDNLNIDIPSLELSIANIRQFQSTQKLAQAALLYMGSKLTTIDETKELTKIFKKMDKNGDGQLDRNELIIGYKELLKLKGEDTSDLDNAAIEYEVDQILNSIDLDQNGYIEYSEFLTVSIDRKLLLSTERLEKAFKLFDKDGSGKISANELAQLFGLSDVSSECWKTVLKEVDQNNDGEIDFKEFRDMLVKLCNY

N#Cc1cncc(-c2nc3c(N4CCCC(N)C4)cccc3n2CCNCc2ccccc2)c1 (stereo not given)
active: growth inhibition [4] 101%
inactive: growth inhibition [1] 1% | inhibition [2] 8% | inhibition [3] -1% | outcome [5] | outcome [6] | outcome [7] | outcome [8]

Cc1cccc2[nH]c(-c3cccc(-c4cccc(CNC(C)C)c4)c3)nc12
inactive: inhibition [2] 29% | inhibition [3] -4% | outcome [5] | outcome [6] | outcome [7] | outcome [8]
active: growth inhibition [1] 98% | growth inhibition [4] 102%

CN(C)CCNC(=O)c1cc2c(-c3ccc(Cl)cc3)nn(C)c2s1
inactive: inhibition [2] 18% | inhibition [3] -1% | outcome [5] | outcome [6] | outcome [7] | outcome [8]
active: growth inhibition [1] 81% | growth inhibition [4] 98%

O=C(Nc1ccccc1-c1nc2ccccc2s1)C(Cl)(Cl)Cl
inactive: inhibition [2] 12% | inhibition [3] -7% | outcome [5] | outcome [6] | outcome [7] | outcome [8]
active: growth inhibition [1] 99% | growth inhibition [4] 97%

CC(C)Sc1nncc(-c2cnnc(SC(C)C)n2)n1
inactive: inhibition [2] -1% | inhibition [3] 2% | outcome [5] | outcome [6] | outcome [7] | outcome [8]
active: growth inhibition [1] 100% | growth inhibition [4] 101%

COCCN(C(=O)Cc1cccs1)C(C(=O)NCc1ccc(OC)cc1)c1ccc(C(C)C)cc1 (stereo not given)
active: growth inhibition [1] 59% | growth inhibition [4] 96%
inactive: inhibition [2] -13% | inhibition [3] 4% | outcome [5] | outcome [6] | outcome [7] | outcome [8]

CNC(=O)c1cnc(Nc2ccc(N3CCN(C)CC3)cc2)nc1Nc1cccc([N+](=O)[O-])c1
inactive: inhibition [2] 31% | inhibition [3] -8% | outcome [5] | outcome [6] | outcome [7] | outcome [8]
active: growth inhibition [1] 100% | growth inhibition [4] 103%

CCC(CC)N1CCN(CC(=O)Nc2ccc([N+](=O)[O-])cc2C(=O)Nc2cccc(OC)c2)CC1
inactive: growth inhibition [1] 35% | inhibition [2] 35% | inhibition [3] 0% | outcome [5] | outcome [6] | outcome [7] | outcome [8]
active: growth inhibition [4] 100%

COc1cccc(Nc2nc(C)cc(NCc3ccc(-n4ccnc4)cc3)n2)c1
inactive: inhibition [2] -13% | inhibition [3] -5% | outcome [5] | outcome [6] | outcome [7] | outcome [8]
active: growth inhibition [1] 99% | growth inhibition [4] 101%

COc1cc(F)c2nccc([C@@H](O)CN3CCC(NCc4cc5c(cc4F)OCCO5)CC3)c2c1
inactive: growth inhibition [1] 45% | inhibition [2] 23% | inhibition [3] -1% | outcome [5] | outcome [6] | outcome [7] | outcome [8]
active: growth inhibition [4] 99%

CCCc1cc(NCc2ccncc2)nc(Nc2ccc(F)cc2)n1
active: growth inhibition [4] 90%
inactive: growth inhibition [1] 6% | inhibition [2] 9% | inhibition [3] -7% | outcome [5] | outcome [6] | outcome [7] | outcome [8]

COc1ccc(NS(=O)(=O)c2cc(NC(=O)Cn3ccccc3=O)ccc2N2CCCCC2)cc1
active: growth inhibition [1] 83% | growth inhibition [4] 92%
inactive: inhibition [2] 20% | inhibition [3] 1% | outcome [5] | outcome [6] | outcome [7] | outcome [8]

CC1(C)[C@H]2C=C(CN3CCC(NC(=O)Nc4ccc(Cl)c(Cl)c4)CC3)[C@@H]1CC2
active: growth inhibition [4] 101%
inactive: growth inhibition [1] 33% | inhibition [2] 28% | inhibition [3] 2% | outcome [5] | outcome [6] | outcome [7] | outcome [8]

CN(C(=O)/C=C/c1ccccc1F)C1CCN(CCCCCNC(=O)/C=C/c2ccc(Cl)c(Cl)c2)CC1
inactive: inhibition [3] -1% | outcome [5] | outcome [6] | outcome [7] | outcome [8]
active: growth inhibition [1] 59% | inhibition [2] 73% | growth inhibition [4] 89%

C=CCNC(=O)CCCN=C(N)N
active: growth inhibition [4] 98%
inactive: growth inhibition [1] 12% | inhibition [2] -9% | inhibition [3] -1% | outcome [5] | outcome [6] | outcome [7] | outcome [8]

Cc1nc(-c2nc(N3CCOCC3)ncc2-c2ccsc2)sc1C
active: growth inhibition [1] 75% | growth inhibition [4] 89%
inactive: inhibition [2] 5% | inhibition [3] -7% | outcome [5] | outcome [6] | outcome [7] | outcome [8]

O=C(Nc1cc(Cl)cc(Cl)c1)c1cc(Cl)c(=O)n(Cc2cccc(Cl)c2)c1
active: growth inhibition [1] 62% | growth inhibition [4] 100%
inactive: inhibition [2] 8% | inhibition [3] 2% | outcome [5] | outcome [6] | outcome [7] | outcome [8]

O=C(NC1CC1)c1ccc(N2CCC(Oc3ccc(F)cc3)CC2)nc1
active: growth inhibition [1] 79% | growth inhibition [4] 89%
inactive: inhibition [2] -2% | inhibition [3] -1% | outcome [5] | outcome [6] | outcome [7] | outcome [8]

N#Cc1ccccc1C1CCN(C2CCC(Nc3cc(-c4cccnc4)ccn3)CC2)CC1 (stereo not given)
active: growth inhibition [1] 78% | growth inhibition [4] 100%
inactive: inhibition [2] 38% | inhibition [3] 5% | outcome [5] | outcome [6] | outcome [7] | outcome [8]

COc1ccc(CCN2CCC(CN(C)Cc3cnn(-c4ccccc4)c3)CC2)cc1
active: growth inhibition [4] 90%
inactive: growth inhibition [1] 5% | inhibition [2] 25% | inhibition [3] -1% | outcome [5] | outcome [6] | outcome [7] | outcome [8]

O=C(Nc1ccc(Cl)cc1Cl)N[C@H]1CCN(CCCCCNC(=O)[C@@H]2C[C@H]2c2ccc(Cl)c(Cl)c2)C1
inactive: growth inhibition [1] 0% | inhibition [2] 37% | inhibition [3] 2% | outcome [5] | outcome [6] | outcome [7] | outcome [8]
active: growth inhibition [4] 94%

CN1CCN(CCCN(Cc2ccc(-c3ccc(CNC4CCCC4)cc3)cc2)C(=O)CCC2CCCC2)CC1
inactive: inhibition [3] 2% | outcome [5] | outcome [6] | outcome [7] | outcome [8]
active: growth inhibition [1] 96% | inhibition [2] 92% | growth inhibition [4] 98%

Cc1cc(NN=Cc2ccccc2F)c2cc(C(F)(F)F)ccc2n1
active: growth inhibition [1] 67% | growth inhibition [4] 102%
inactive: inhibition [2] 5% | inhibition [3] 2% | outcome [5] | outcome [6] | outcome [7] | outcome [8]

C=Cc1c(C2CCN(CCCCNC(=O)c3ccc(-c4ccc(C#N)cc4)cc3)CC2)ccc2c1CCCC2
inactive: inhibition [3] 1% | outcome [5] | outcome [6] | outcome [7] | outcome [8]
active: growth inhibition [1] 75% | inhibition [2] 75% | growth inhibition [4] 94%

CC(C)(C)c1ccc(C(=O)N2CCC3(CC2)C(=O)N(CC(=O)NCC2CCCO2)CN3c2ccccc2)cc1 (stereo not given)
inactive: inhibition [2] 8% | inhibition [3] 0% | outcome [5] | outcome [6] | outcome [7] | outcome [8]
active: growth inhibition [1] 100% | growth inhibition [4] 100%

COc1cc(OC)c(OC)cc1C=NNc1cc(C)nc2ccccc12
active: growth inhibition [1] 95% | growth inhibition [4] 100%
inactive: inhibition [2] 5% | inhibition [3] 0% | outcome [5] | outcome [6] | outcome [7] | outcome [8]

Cc1cccc2[nH]c(-c3cccc(-c4cccc(NC(=O)Nc5cccc(C#N)c5)c4)c3)nc12
active: growth inhibition [1] 99% | growth inhibition [4] 101%
inactive: inhibition [2] 22% | inhibition [3] 6% | outcome [5] | outcome [6] | outcome [7] | outcome [8]

CCOc1c(CCNCCCCNCCc2ccc3ccccc3c2OCC)ccc2ccccc12
inactive: inhibition [3] -3% | outcome [5] | outcome [6] | outcome [7] | outcome [8]
active: growth inhibition [1] 87% | inhibition [2] 100% | growth inhibition [4] 94%

O=C(/C=C/c1ccc(Cl)c(Cl)c1)NCCCCCN1CCN(C(=O)Nc2ccc(OC(F)F)cc2)CC1
active: growth inhibition [4] 99%
inactive: growth inhibition [1] -2% | inhibition [2] 20% | inhibition [3] 4% | outcome [5] | outcome [6] | outcome [7] | outcome [8]

O=C(/C=C/c1ccc(Cl)c(Cl)c1)NCCCCCN1CCC(NC(=O)Nc2ccc3c(c2)OCO3)CC1
active: growth inhibition [4] 103%
inactive: growth inhibition [1] 5% | inhibition [2] 12% | inhibition [3] 6% | outcome [5] | outcome [6] | outcome [7] | outcome [8]

CCN(CCCN1CCCCC1)c1cc(C)nc(Nc2ccc(C)c(F)c2)n1
inactive: inhibition [2] 20% | inhibition [3] -5% | outcome [5] | outcome [6] | outcome [7] | outcome [8]
active: growth inhibition [1] 92% | growth inhibition [4] 102%

CN(C)c1ccc(CN2CCC(CNC(=O)c3cc(-c4cccc(C(F)(F)F)c4)cs3)C2)cc1 (stereo not given)
active: growth inhibition [4] 96%
inactive: growth inhibition [1] 34% | inhibition [2] 39% | inhibition [3] 0% | outcome [5] | outcome [6] | outcome [7] | outcome [8]

NC1=NC2(CCCCC2)N(OCCOc2ccc(Cc3ccccc3)cc2)C(N)=N1
active: growth inhibition [4] 86%
inactive: growth inhibition [1] 22% | inhibition [2] 34% | inhibition [3] 2% | outcome [5] | outcome [6] | outcome [7] | outcome [8]

COCc1ccc(CN2CCC(C(=O)Nc3ccc(-c4nc5ccccc5[nH]4)cc3)CC2)o1
inactive: growth inhibition [1] 13% | inhibition [2] 13% | inhibition [3] -5% | outcome [5] | outcome [6] | outcome [7] | outcome [8]
active: growth inhibition [4] 97%

Cc1nc2ccccc2c(=O)n1N=Cc1ccccc1[N+](=O)[O-]
inactive: growth inhibition [1] 26% | inhibition [2] -8% | inhibition [3] 3% | outcome [5] | outcome [6] | outcome [7] | outcome [8]
active: growth inhibition [4] 94%

Cc1ccc(-c2cc3nc4c(c(NCCCn5ccnc5)n3n2)CCC4)cc1
inactive: growth inhibition [1] 21% | inhibition [2] 22% | inhibition [3] -2% | outcome [5] | outcome [6] | outcome [7] | outcome [8]
active: growth inhibition [4] 94%

COc1ccc2nccc([C@@H](O)CN3CCC(NC(=O)/C=C/c4ccc5ccccc5n4)CC3)c2c1
active: growth inhibition [4] 91%
inactive: growth inhibition [1] 9% | inhibition [2] 12% | inhibition [3] 1% | outcome [5] | outcome [6] | outcome [7] | outcome [8]

COc1cc(OC)c(NC(=O)C2c3ccccc3C(=O)N(CC(C)C)C2c2cccs2)cc1Cl (stereo not given)
inactive: inhibition [2] 9% | inhibition [3] -1% | outcome [5] | outcome [6] | outcome [7] | outcome [8]
active: growth inhibition [1] 100% | growth inhibition [4] 100%

O=C(NCCCCN1CCN(c2cccc(Cl)c2Cl)CC1)c1ccc2c(c1)CCN(C1CCC1)CC2
active: inhibition [2] 97% | growth inhibition [4] 95%
inactive: growth inhibition [1] 31% | inhibition [3] 3% | outcome [5] | outcome [6] | outcome [7] | outcome [8]

Fc1cccc(Cl)c1-c1nc(NCCC(c2ccccc2)c2ccccc2)no1
inactive: inhibition [2] 4% | inhibition [3] -3% | outcome [5] | outcome [6] | outcome [7] | outcome [8]
active: growth inhibition [1] 87% | growth inhibition [4] 99%
